The record followed here is the supplement of paper PMC6555819.

The subject of this test is VDR:RXRa (NR concentration 270 nM, RXRa partner concentration 90 nM). As to the kind of experiment: PBM binding z-score (relative to random genomic background probes); higher = stronger binding; sequences stand for … in GC…GCGATTGACAGCGTAGAATGAAGG
The method, then:
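Protein-binding microarray (Agilent 4x180K custom design, double-stranded 60-nt probes: 5' GC cap, 34-nt variable region, 24-nt constant primer region; full probe sequence given). Purified or IVT nuclear receptor:RXRα heterodimers (3:1 NR:RXRα, mostly 270:90 nM) or homodimers were incubated for 1 h in PBS with 2% milk and no ligand, then detected with Alexa488 antibodies. Fluorescence from o1-orientation probes (~5 replicates averaged) was converted to z-scores against 500 random hg19 background probes. Variable regions are seed direct-repeat (DR0–DR5) sites, all their single-nucleotide variants and half-site ablations.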
Sequence ATCTCTAGGTAACAAGTTCCGTGAAAGAGAGGAC had a PBM binding z-score of 0.0818.
Under CCTTACGCGTCACGAGGTTATAGCACGACGAGCG stands 0.899; under GCTTGTAGATCAAGGTTAAGACAGACTAAGCTAA, 0.166; under TTGCCTAGGTCATGCGGGCCAGTATAGTGTCGGC, 2.8.
To TTACCAAGGTTAGCTGAGGTCGTTGATCCAACTC belongs 5.09; to TAGCCTAGGTCATTCAGGGCCCAGTATAGAAAGC, 2.8.
Under CGTCAAAATTCAAGGTAACGTAACAGAAAGCAGC stands 0.111; under GATACAGGGTCAGCTAGAGGCCAGAGGATGGAAA, 3.12; under TCTTGTAGATCAATAGAGGCTAAGAAAGTGCGCT, 0.377.
For the sequence ATCTCTAGGTGACCAAGTTCAGTGAATGCCGAAC, the PBM binding z-score worked out at 4.77.
GCTGCTAGGTCATCTGATGGTCAGCTAAAGCTCG: the PBM binding z-score was 1.98.
Under GCTTACGGGACAAAGGTTATAGCATGAATAGAAT stands 1.24.
Under GCAACGAGGGCATTCGAGTTGATAGCATGGCGAT stands 3.57; under AGTCAAAGTTCATTAGGTAACGTAAGATTCAGCT, 4.72; under TCTTGTAGAACAAAGGTTAAGAAAGCCGAAGCCT, 1.18.
Take GGACCGAGGGCAAGTTGATAGCAGAGTTTGATGG: the PBM binding z-score turned out to be 0.844.
For the sequence CCTAGTTGGTCAGGAGGTCACACAACGGATATGA, the PBM binding z-score was determined as 3.97.
TTACCAAGGTGAAGGTCGTCGATCCCTCTGTAGA yielded a PBM binding z-score of 1.09.
Under CCTGCTAGGTCATGGTCAGCTAATCTACAGTATG stands 1.7; under CAAACTAGGTCACCGGAAGATCAAAGTCCGCATG, 2.62; under CATACAGGGTCAGCTAGGCCATAGTAGGGACGGC, 4.92.
To GGAACGAGGGCAAAGTTGATAGCGTCTGTCGACG belongs 1.39.
Under GCTTACCGGTCAAAGGTTATAGCATGAATAGAAT stands 2.81; under CGTCAAAGTTCAAATAAGGTAACGTAAAGCACGC, 4.74.
In turn, TCTGCTAGGTCAGTTGGTCAGCAAACGAGCTGCC displayed a PBM binding z-score of 0.276.
To CGTTCAAGGTCAGCAGGTCAGTGAAAGCGACGTG belongs 4.25; to GCTTACGGGTCAATGGTTATAGCATGAATAGAAT, 2.99.
Under TGAATGAGGTTAAAGATCAGGGACCGTGGCGTCG stands 1.77; under TCGCCTAGGTCAGATCGGGCCAGTATACGCTATA, 0.717.
To TCTTGTAGGTCAGCAGGTTAAGAAAGCTGGCCAA belongs 3.54.
As for ATATGTAGGTTACATCCGGGTCATTTAGGCTATG, the PBM binding z-score stood at 3.9.
Under CCTTACGGGTCACCAGGTTATAGCACGACGAGCG stands 4.64.
To ATATGTAGGTTACATCCGTGTCATTCAGGCTATG belongs 1.4.
The sequence TCTATTAGTTGATTAGGGCAACCGTAACAGCGGA showed a PBM binding z-score of 0.769.
To TATACAGGGTCCAAGGCCAGAGTACGAATGTCGA belongs 0.821.
In the case of GCATATAGGTAATACAAGGTGAAAGTACGATTGT, the PBM binding z-score was determined as 0.62.
Under CAAACTAGGACACAGAGGTCAAAGTCCGTGCGTA stands 5.69.
Consider AATACAGGGTTATCGTAGGCCAGAGTACGCACAG, for which the PBM binding z-score came to 1.61.
Under GATACAGGGTCCAGGCCAGAGTACGCGTATTGAT stands -0.0532; under CCTATTAGTTGACCATAAGGGCAACCCAAGCTCG, 0.972.
